The text below walks through data of PubChem BioAssay (Tox21).

The structures appear in SMILES notation. “And” between values parts separate entries of the source, which are not always exact repeats. Equal values may be shown once. Records with an inconclusive call do not appear. The source holds several records for some structures; these can differ, active in one and inactive in another. The source made the active and inactive calls. Unless noted, calls follow the shape of the dose curve; as a rule, active = well fitted curve in the direction sought with a large enough effect in the repeat runs; inconclusive = weak or mixed curves; inactive = no such curve, though single readings can be large; an effect the other way counts as inactive or inconclusive.

The nature of test [1]: qHTS assay to identify small molecule agonists of the retinoic acid receptor (RAR) signaling pathway (AID 1159553). A digest of the protocol:
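Luminescence was measured 30 min after luciferase reagent addition at room temperature. Before that, C3RL4 reporter cells (1,000 per well, plated overnight) were treated with compound for 6 hr at 37 C and 5% CO2.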
(In general: qHTS replaces the single test concentration by a dilution series.)

Test [2] in a line: qHTS assay to identify small molecule antagonists of the estrogen related receptor (ERR) signaling pathway from Tox21 library - cell viability counter screen (AID 1224834). Also: nearly all actives have a fitted effect of over 30% in size. Also: potency is read from the fitted curve at half-maximal effect. Summed up: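 CellTiter-Fluor fluorescence, read after 30 min at 37 C, measures viability of ERR cells. Cells plated at 2,000/well and incubated 6 h before pin-tool compound addition, then exposed 17.5 hours at 37 C.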

Test [3] has as its target Luciferin 4-monooxygenase (Photinus pyralis) (UniProt P08659). Put plainly: qHTS assay to identify small molecule inhibitors of firefly luciferase (AID 1224835). Also: nearly all actives have a fitted effect of over 25% in size. Also: potency is read from the fitted curve at half-maximal effect. A digest of the protocol:
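Inhibition of purified Photinus luciferase is measured by luminescence. Substrate levels (D-luciferin, ATP) sit at their KM values. Each compound is tested in a concentration series.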

Test [4] in a line: qHTS assay to identify small molecule agonists of the constitutive androstane receptor (CAR) signaling pathway - cell viability counter screen (AID 1224836). Also: series mostly up to about 92 µM; nearly all actives have a fitted effect of over 45% in size. A digest of the protocol:
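Double-stable HepG2 hepatoma cells (hCAR plus CYP2B6-2.2kb) are treated for 23 h at 37 C with test compounds in 15-point concentration series. PK11195 at 0.75 uM final is co-added. Cell viability is quantified by CellTiter-Fluor.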

The nature of test [5]: qHTS assay to identify small molecule antagonists of the constitutive androstane receptor (CAR) signaling pathway - cell viability counter screen (AID 1224837). Also: series mostly up to about 92 µM; nearly all actives have a fitted effect of over 45% in size. Summed up: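 Cytotoxicity counter-screen: CellTiter-Fluor fluorescence after 23 h compound exposure (15-point qHTS) in double-stable HepG2-CYP2B6-hCAR cells, with 50 nM CITCO added.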
Test [6] can be described thus: qHTS assay to identify small molecule antagonists of the estrogen related receptor signaling pathway with the pleiotropic PPARgamma coactivator (PGC) from Tox21 10K library - cell viability counter screen (AID 1224840; active = well fitted cell-killing curve with a large enough effect in the repeat runs, not every such curve was filed as active; also: nearly all actives have a fitted effect of over 40% in size; also: potency is read from the fitted curve at half-maximal effect). A digest of the protocol: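 Counter-screen for cytotoxicity: after 17.5 h compound exposure at 37 C, CellTiter-Fluor reagent added to PGC/ERR cells for 30 min and fluorescence read. Cells were seeded at 2,000 per well 6 h before dosing.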

The target of test [7] is Thyrotropin receptor (Homo sapiens) (UniProt P16473). Put plainly: qHTS assay to identify small molecule agonists of the thyroid stimulating hormone receptor (TSHR) signaling pathway (AID 1224843; calls by dose curve; also: nearly all actives have a fitted effect of over 45% in size). A digest of the protocol: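 Agonist activity read as cAMP rise via d2/cryptate HTRF competition, 1 h room-temperature detection, in HEK293 cells expressing TSHR. Fifteen-point titrations, each run in triplicate, with a 30 min room-temperature incubation beforehand.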

Test [8] in a line: qHTS assay to identify small molecule agonists of the hypoxia (HIF-1) signaling pathway - cell viability counter screen (AID 1224844; calls by dose curve; also: nearly all actives have a fitted effect of over 50% in size). Summed up: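 Cytotoxicity measured by CellTiter-Glo ATP luminescence in the wells also read for beta-lactamase signal. Cells were HRE-bla ME-180 (2,000/well, 0.5% dialyzed FBS), exposed to compounds for 17 h at 37C.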
Test [9] can be described thus: qHTS assay to identify small molecule agonists of the hypoxia (HIF-1) signaling pathway (AID 1224846; active = well fitted activation curve with a large enough effect in the signal ratio in the repeat runs, not every such curve was filed as active; the % refers to the signal ratio). A digest of the protocol:
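Compounds added to ME-180 cells carrying hypoxia-response-element beta-lactamase reporter (0.5% dialyzed FBS, 5 h preplating), 17 h at 37C; agonist activity detected by CCF4-AM B/G FRET read-out.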

The target of test [10] is Nuclear receptor subfamily 1 group I member 3 (Homo sapiens) (UniProt Q14994). As to the kind of experiment: qHTS assay to identify small molecule antagonists of the constitutive androstane receptor (CAR) signaling pathway (AID 1224838).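 Also: HepG2 cells stably expressing hCAR with CYP2B6 luciferase reporter stimulated by CITCO; nearly all actives have a fitted effect of over 40% in size.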 Also: potency is read from the fitted curve at half-maximal effect. Summed up: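 Antagonism measured as luciferase signal (ONE-Glo, 30 min, room temperature) in CAR-stimulated cells: HepG2-CYP2B6-hCAR double-stable line exposed 24 hr at 37 C to compound in a 15-point series plus 50 nM CITCO.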

For test [11] the target is unchanged. Put plainly: qHTS assay to identify small molecule agonists of the constitutive androstane receptor (CAR) signaling pathway (AID 1224839). Also: nearly all actives have a fitted effect of over 15% in size. Also: potency is read from the fitted curve at half-maximal effect.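 As to activation: HepG2 cells stably carrying human CAR and a CYP2B6 luciferase reporter; series mostly up to about 92 µM.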 Summed up:
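Readout: firefly luciferase luminescence via ONE-Glo. System: HepG2 double-stable for hCAR and CYP2B6-2.2kb. Conditions: 15-point compound titration, PK11195 at 0.75 uM final, 24 h incubation.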

Test [12] is described as follows: qHTS assay to identify small molecule agonists of H2AX (AID 1224845; active = well fitted activation curve with a large enough effect in the signal ratio in the repeat runs, not every such curve was filed as active; the % refers to the signal ratio; also: potency is read from the fitted curve at half-maximal effect). Summed up:
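Phospho-H2AX Ser139 measured by HTRF (ex 320 nm; em 665 and 620 nm) after 24 hr antibody incubation. Compounds, 15 concentrations, 0.76% DMSO, were applied to CHO-K1 cells for 3hr at 37C before lysis.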

Test [13] is described as follows: qHTS assay to identify small molecule antagonists of the estrogen related receptor (ERR) signaling pathway - cell viability counter screen (AID 1224818). Also: series mostly up to about 46 µM. Summed up: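 Cytotoxicity counter screen: fluorescence from CellTiter-Fluor, added after 17.5 h compound exposure at 37 C and read 30 min later. ERR cell line seeded at 2,000 cells/well, preincubated 6 h before dosing.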

Test [14] can be described thus: qHTS assay to identify small molecule antagonists of the estrogen related receptor signaling pathway with the pleiotropic PPARgamma coactivator (PGC) cell viability counter screen (AID 1224822; also: potency is read from the fitted curve at half-maximal effect). Summed up:
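Viability counter-screen read by fluorescence intensity after 30 min with CellTiter-Fluor at 37 C; PGC/ERR reporter cells were exposed to compounds for 17.5 h at 37 C following a 6 h preincubation.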

Test [15] is described as follows: qHTS assay to identify small molecule antagonists of the estrogen related receptor signaling pathway with the pleiotropic PPARgamma coactivator (PGC) from Tox21 10K library (AID 1224841; call rule not given here; also: actives are mostly falling curves and most rising ones were filed inactive; nearly all actives have a fitted effect of over 50% in size; also: potency is read from the fitted curve at half-maximal effect). A digest of the protocol:
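Luminescence (One-Glo, 30 min at room temperature) after 18 h compound treatment at 37 C of PGC/ERR reporter cells plated at 2,000 cells/well and settled 6 h beforehand.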

Test [16] can be described thus: qHTS assay to identify small molecule agonists of the estrogen related receptor signaling pathway with the pleiotropic PPARgamma coactivator (PGC) from Tox21 10K library (AID 1224842). Also: nearly all actives have a fitted effect of over 15% in size. Summed up:
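Luminescence from One-Glo (30 min, room temperature) measured after PGC/ERR cells had 18 h at 37 C with pinned compound (23 nL in DMSO). Cells had been seeded at 2,000 per well and pre-incubated 6 h.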

Nuclear receptor subfamily 1 group I member 3 (Homo sapiens), sequence (Q14994 whole entry, looked up): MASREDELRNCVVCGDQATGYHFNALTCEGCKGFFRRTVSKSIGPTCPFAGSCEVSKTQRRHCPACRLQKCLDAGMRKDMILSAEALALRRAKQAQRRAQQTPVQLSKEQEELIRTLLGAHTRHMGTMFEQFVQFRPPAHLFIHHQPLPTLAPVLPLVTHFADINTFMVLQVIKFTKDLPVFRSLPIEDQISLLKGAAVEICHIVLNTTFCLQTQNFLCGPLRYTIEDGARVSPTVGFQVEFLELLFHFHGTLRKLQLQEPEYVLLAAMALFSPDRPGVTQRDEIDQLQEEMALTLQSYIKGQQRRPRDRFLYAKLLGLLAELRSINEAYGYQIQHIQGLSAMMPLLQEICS
Thyrotropin receptor (Homo sapiens), sequence (P16473 whole entry, looked up): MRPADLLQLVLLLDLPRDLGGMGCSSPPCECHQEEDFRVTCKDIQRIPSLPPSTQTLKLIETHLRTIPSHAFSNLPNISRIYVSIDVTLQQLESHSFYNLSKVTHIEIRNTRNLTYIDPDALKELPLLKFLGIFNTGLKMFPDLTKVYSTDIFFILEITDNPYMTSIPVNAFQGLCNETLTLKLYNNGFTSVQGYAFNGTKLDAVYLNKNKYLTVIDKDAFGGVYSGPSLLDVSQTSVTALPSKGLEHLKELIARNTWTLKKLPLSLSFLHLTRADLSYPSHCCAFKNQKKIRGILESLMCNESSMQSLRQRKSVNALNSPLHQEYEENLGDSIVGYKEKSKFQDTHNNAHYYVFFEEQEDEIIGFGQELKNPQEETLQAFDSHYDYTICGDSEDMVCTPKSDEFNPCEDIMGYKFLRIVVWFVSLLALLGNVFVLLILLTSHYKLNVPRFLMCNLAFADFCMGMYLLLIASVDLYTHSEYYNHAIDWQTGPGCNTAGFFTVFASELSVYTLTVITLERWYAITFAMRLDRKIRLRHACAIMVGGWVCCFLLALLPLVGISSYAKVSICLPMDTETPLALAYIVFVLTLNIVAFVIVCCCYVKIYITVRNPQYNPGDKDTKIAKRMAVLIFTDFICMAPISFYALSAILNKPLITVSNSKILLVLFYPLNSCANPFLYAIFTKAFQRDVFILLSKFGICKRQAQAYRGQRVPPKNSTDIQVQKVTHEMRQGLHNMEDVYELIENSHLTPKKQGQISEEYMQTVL
Luciferin 4-monooxygenase (Photinus pyralis), sequence (P08659 whole entry, looked up): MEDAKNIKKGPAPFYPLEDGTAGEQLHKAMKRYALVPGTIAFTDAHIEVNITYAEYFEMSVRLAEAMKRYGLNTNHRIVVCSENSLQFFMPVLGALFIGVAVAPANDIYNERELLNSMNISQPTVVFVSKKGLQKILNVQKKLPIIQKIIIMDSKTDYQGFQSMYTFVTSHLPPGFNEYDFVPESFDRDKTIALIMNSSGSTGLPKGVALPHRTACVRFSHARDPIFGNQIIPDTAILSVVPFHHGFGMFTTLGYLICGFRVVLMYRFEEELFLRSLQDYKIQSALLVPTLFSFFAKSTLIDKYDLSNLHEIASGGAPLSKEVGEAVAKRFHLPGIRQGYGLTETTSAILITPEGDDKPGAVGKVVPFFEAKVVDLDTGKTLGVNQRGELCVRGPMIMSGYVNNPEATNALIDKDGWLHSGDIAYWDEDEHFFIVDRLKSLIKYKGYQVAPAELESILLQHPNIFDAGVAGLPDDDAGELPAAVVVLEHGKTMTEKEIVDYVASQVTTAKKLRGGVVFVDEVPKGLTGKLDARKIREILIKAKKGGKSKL

On to `CC[n+]1ccccc1`, for which the Potency entry in test [1], in test [3], in test [4], in test [5], in [6] and in test [7] was “inactive” in each case. Besides, the Potency entry in test [8] was “inactive”. In test [2], the Potency entry was “inactive and 30.4 µM (active)”. The call in [9] was inactive.

In the case of `O=C(O)c1ccccc1O`, the Potency entry in [1], in test [2], in [4], in test [5], in test [10] and in [11] was “inactive” in each case. For the same compound, the Potency result in [6] is “inactive”. For the same compound, the outcome in test [9] was inactive.

In the case of `Cc1cc(Cl)ccc1N`, the Potency result in [1], in test [3], in [4], in [5], in test [10] and in test [11] was “inactive” each time. For the same compound, the Potency entry in test [6] and in test [7] was “inactive” each time. Further, in test [9], the result was inactive.

Consider `O=C(O)C(Cl)(Cl)Cl`, for which the Potency entry in [1], in test [3], in [4], in test [5], in test [10] and in [11] was “inactive” each time. The Potency entry in [6], in test [7] and in [12] was “inactive” throughout. Moreover, the result in test [9] was inactive.

`CC[N+](CC)(CC)CC`: the Potency entry in test [1], in test [14], in test [4], in [5], in [10] and in [11] was “inactive” each time. Besides, the Potency entry in test [6] and in [7] was “inactive” each time. In addition, the call in test [13] and in test [9] was inactive.

On to `C[C@]12CCC(=O)C=C1CC[C@@H]1[C@@H]2CC[C@]2(C)C(=O)CC[C@@H]12`, for which the Potency entry in test [1], in [3], in [4], in test [5], in [10] and in [11] was “inactive” throughout. The Potency result in [6], in test [16] and in test [7] was “inactive” throughout. Moreover, the Potency in [15] is 67.4 µM (active) and inactive; in test [12] it was 88.3 µM (active).

With `O=C(O)C(Cl)Cl`, the Potency result in test [2], in test [3], in test [4], in test [5], in test [6] and in test [7] was “inactive” in each case. Moreover, in test [12], the Potency entry was “inactive”. Further, the result in test [9] was inactive.

For the compound `CCC(=O)C(CC(C)N(C)C)(c1ccccc1)c1ccccc1` (centres undefined), the Potency result in test [1], in [4], in [5], in test [10], in test [11] and in test [6] was “inactive” throughout. The Potency result in [7] is “inactive”. In addition, the result in test [9] was inactive.

For the compound `Nc1ccc(Cl)cc1`, the compound was classed as inactive in [13] and in test [9]. In addition, the Potency entry in [14], in test [3], in test [4], in test [5], in test [10] and in test [11] was “inactive” each time. Also, the Potency result in test [6], in [7] and in test [12] was “inactive” throughout.

For `CCCn1cc[n+](C)c1`, the Potency result in test [2], in test [3], in test [4], in [5], in test [6] and in test [7] was “inactive” in each case. Besides, the Potency result in [8] was “inactive”. In addition, the outcome in test [9] was inactive.

`CCCC[n+]1ccc(C)cc1`: the Potency result in test [1], in [4], in test [5], in [6] and in [12] was “inactive” in each case. Moreover, the Potency in test [3] was 20.3 µM (active) and inactive. In addition, the compound was called inactive in test [9].

As for `CCn1cc[n+](C)c1C`, the Potency result in [1], in [2], in [3], in test [4], in [5] and in test [6] was “inactive” each time. The Potency result in test [8] was “inactive”. The outcome in test [9] was inactive.

For `Oc1cccc2cccnc12`, the Potency in test [14] is 0.727 µM (active); in test [10], 1.38 µM (active) and 770 nM (active) and inactive; in test [6], 2.43 µM (active) and inactive.

As to `Nc1ccc(-c2ccc(N)cc2)cc1`, the Potency result in test [1], in [4], in [5], in test [10], in test [6] and in test [7] was “inactive” each time. Further, the Potency in test [3] is 78.7 µM (active) and 28.1 µM (active); in [11] it was 53.9 µM (active) and inactive and 21.7 µM (active). Also, the compound was called inactive in [9].

Consider `O=C(O)CC(O)(CC(=O)O)C(=O)O`, for which the Potency result in [2], in [3], in test [4], in [5] and in test [6] was “inactive” in each case.
